MBD2 inh: MBD2-methylated oligo binding inhibition | Q9UBB5 | hit rate 0.31% among 370,000 | TR-FRET, MBD2 binding to methylated oligonucleotide | inhibition, % at 4.4 µM | AID 686964; in the data active means inhibition above about 13%
LEDGF integ inh: blocks HIV-1 LEDGF/p75-dependent DNA integration; AID 743269; TR-FRET IN-LEDGF/p75 DNA integration, Eu/Cy5; hit rate 0.64% among 370,000; inhibition, % at 3.7 µM;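 active means inhibition above the screen-wide mean plus 3 SD, cut at about 13% in these data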;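 further: signal is the Cy5 over europium emission ratio at 671 and 618 nm; 0% = plate median of compound wells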
CASP6 VEID inh: blocks human caspase-6 cleavage activity; P55212; purified caspase-6, Z-VEID-R110 cleavage fluorescence; inhibition, % at 12.5 µM; hit rate 0.53% among 350,000;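 active means mean inhibition across replicates at least about 35%, with every replicate also reaching that limit, limit read from the data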;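 further: 0% = median of neutral control wells and 100% = no fluorescence left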
UHRF1 binding: UHRF1 methyl-DNA binding inhibition. hit rate 0.75% among 370,000. UHRF1 binding to methylated oligo, TR-FRET. inhibition, % at 4.4 µM. AID 687016;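 further: UHRF1 SRA domain binding a hemimethylated CpG hairpin DNA probe; 0% = median of test compound wells and 100% = reference inhibitor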
Target sequence (Q96T88 whole entry, looked up, the tested form may be a part): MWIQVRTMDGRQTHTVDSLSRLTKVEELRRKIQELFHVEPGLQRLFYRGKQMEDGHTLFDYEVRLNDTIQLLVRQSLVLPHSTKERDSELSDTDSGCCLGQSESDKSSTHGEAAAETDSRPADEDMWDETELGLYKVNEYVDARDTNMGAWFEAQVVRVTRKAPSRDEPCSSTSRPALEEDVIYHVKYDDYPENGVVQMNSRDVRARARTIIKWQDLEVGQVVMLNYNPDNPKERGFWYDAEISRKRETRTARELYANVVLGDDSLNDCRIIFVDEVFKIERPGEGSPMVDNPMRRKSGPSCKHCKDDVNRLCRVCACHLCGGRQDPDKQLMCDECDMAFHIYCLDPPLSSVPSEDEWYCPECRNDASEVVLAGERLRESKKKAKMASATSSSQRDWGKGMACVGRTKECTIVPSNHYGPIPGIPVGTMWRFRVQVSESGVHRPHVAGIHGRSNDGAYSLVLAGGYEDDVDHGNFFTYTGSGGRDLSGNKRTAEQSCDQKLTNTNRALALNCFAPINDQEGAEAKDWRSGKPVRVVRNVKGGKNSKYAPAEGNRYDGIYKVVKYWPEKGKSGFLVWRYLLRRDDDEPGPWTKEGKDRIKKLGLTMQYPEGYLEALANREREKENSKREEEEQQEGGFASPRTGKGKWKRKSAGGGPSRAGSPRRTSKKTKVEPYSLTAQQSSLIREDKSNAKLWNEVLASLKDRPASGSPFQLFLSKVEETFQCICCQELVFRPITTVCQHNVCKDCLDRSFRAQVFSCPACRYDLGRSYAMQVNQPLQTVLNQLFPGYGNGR
UHRF1 DNA bind: inhibits human UHRF1 binding to methylated oligonucleotide, MBD2 counter-screen; shares compounds with MBD2 inh; TR-FRET; inhibition, % at 4.4 µM; hit rate 25% among 1,000;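 further: UHRF1 SRA domain binding a labeled hemimethylated CpG hairpin DNA; 0% = vehicle only and 100% = reference inhibitor with vehicle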
MBD2 confirm: confirmation of human MBD2-DBD methylated oligonucleotide binding inhibitors; shares compounds with MBD2 inh; TR-FRET MBD2-DBD binding to methylated oligonucleotide; inhibition, % at 4.4 µM; hit rate 26% among 1,000; in the data active means inhibition above about 14%
CASP1 counter: caspase-1 (human) inhibition counter-screen | purified caspase-1, Z-YVAD-R110 cleavage fluorescence | activity change, negative = inhibition, % at 35 µM | shares compounds with CASP6 VEID inh | 100 tested, under 10 active;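 active means compounds lowering fluorescence whose fitted half-maximal concentration is no more than twice their top tested dose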
IN multimer up: activates HIV-1 integrase multimerization in LEDGF counter-screen; shares compounds with LEDGF integ inh; TR-FRET HIV-1 integrase multimerization, biochemical; activation, % at 7.7 µM; hit rate 17% among 2,000; in the data active means activation above about 8.9%
TRFRET interf: TR-FRET optical interference, LEDGF/p75 integration counter-screen; shares compounds with LEDGF integ inh; TR-FRET optical interference counterscreen, HIV-1 IN multimerization; inhibition, % at 7.7 µM; 2,000 tested, under 10 active; AID 1053135;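 active means inhibition above the mean over all tested compounds plus 3 SD, which no compound reached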;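 further: 0% = integrase with antibodies and DMSO and 100% = antibodies without integrase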
IN-LEDGF confirm: LEDGF/p75-dependent HIV-1 integration inhibition, confirmation. shares compounds with LEDGF integ inh. inhibition, % at 3.7 µM. hit rate 36% among 2,000. TR-FRET LEDGF/p75-dependent HIV-1 integration, biochemical. AID 1053136; in the data active means inhibition above about 14%
* = called active by the depositor; · = not tested or not shown; ! = not confirmed by another sample. A selection: hits, their analogues and other compounds. The true share with any hit is near 1.4%. Unless noted, no stated cut-off is given here; in the data, active means inhibition above about 21%; inactive means the rest.

SMILES	MBD2 inh	LEDGF integ inh	CASP6 VEID inh	UHRF1 binding	UHRF1 DNA bind	MBD2 confirm	others
CC1=NN(C(N)=S)C(=O)C1N=Nc1ccc(C)cc1C (configuration not stated)	-15	-1	·	-28	·	·
O=C(CCCC(=O)NC1CCCC1)NC1CCCC1	-5	3	·	2	·	·
O=[N+]([O-])c1ccc(O)c2cccnc12	-12	2	4	-9	·	·
O=C(O)c1ccc2nc(-c3ccco3)c(-c3ccco3)nc2c1	69*	86*	72*	93*	73*	23*	IN multimer up=73*;TRFRET interf=-258;IN-LEDGF confirm=76*
Cc1ccc(C)c(NC(=O)CN(C)C(=O)c2cccc(-n3cccc3)c2)c1	22*	1	59*	36*	43*	33*	CASP1 counter=-1
CN1CCN(C(=O)C[C@@H]2CC[C@H](NC(=O)Nc3ccccc3F)[C@H](CO)O2)CC1	·	·	0	·	·	·
Cc1ccc(S(=O)(=O)Nc2ccccc2C=Nc2cccc(C)c2C)cc1	-3	11	3	-2	·	·
O=C(O)Cc1ccc(-n2cccc2)cc1	14*	5	70*	30*	57*	28*	CASP1 counter=-1
O=Cc1ccc2oc3nc4n(c(=O)c3c(=O)c2c1)CCCS4	18*	20*	·	16	38*	36*	IN multimer up=17*;TRFRET interf=-63;IN-LEDGF confirm=32*
O=c1oc2c(-c3ccc([N+](=O)[O-])cc3)cc(O)cc2s1	21*	25*	8	30*	10	7	IN multimer up=1;TRFRET interf=-4;IN-LEDGF confirm=-4
CCCNC(=O)N1CC2(C1)CN(C(=O)c1cccnc1)[C@@H](CO)c1[nH]c3cc(OC)ccc3c12	·	·	-4	·	·	·
O=C(Cc1nnc(NC(=O)c2ccccc2)s1)N/N=C/c1ccco1	19*	36*	5	27*	9	2	IN multimer up=1;TRFRET interf=-5;IN-LEDGF confirm=3
NC(Cc1c[nH]c2ccccc12)C(=O)NCc1ccco1 (configuration not stated)	1	0	0	0	·	·
CN(C)c1ccc(O)c2c1CC1CC3[C@@H](N(C)C)C(=O)C(C(N)=O)=C(O)[C@]3(O)C(=O)C1=C2O (some centres not stated)	35*	77*	66*	80*	36*	15*	IN multimer up=51*;TRFRET interf=-182;IN-LEDGF confirm=48*
CN(C)CC(=O)N[C@@H]1CC[C@@H](CCNC(=O)Nc2ccc(C(F)(F)F)cc2)O[C@H]1CO	·	·	-1	·	·	·
Cc1ccc(N=C2NC(=O)/C(=C\c3ccco3)S2)cc1	0	4	·	0	·	·
Cn1c(=O)cc2c3c(c(N4CCCCC4)ccc31)C(=O)c1ccccc1-2	-8	-4	-1	2	·	·
C=CCn1c(SCC(=O)c2ccc(O)c(O)c2)nnc1-c1cccc(C)c1	6	-2	21	2	·	·
O=S(=O)(c1ccc2nc(-c3ccco3)c(-c3ccco3)nc2c1)N1CCOCC1	14*	67*	·	30*	17	-2	IN multimer up=1;TRFRET interf=-5;IN-LEDGF confirm=45*
CN(CC(=O)Nc1ccc(Cl)c(C(F)(F)F)c1)C(=O)COc1cccc2cccnc12	-3	-1	-2	3	·	·
c1coc(-c2nnc(-c3ccco3)nn2)c1	33*	61*	89*	77*	77*	35*	IN multimer up=11*;TRFRET interf=-58;IN-LEDGF confirm=86*
COC(=O)Nc1cc([N+](=O)[O-])ccc1OC	-3	-3	0	-1	·	·
S=c1[nH]nc(-c2ccc(Cl)cc2)n1/N=C/C=C/c1ccco1	2	10	19	9	·	·
O=C(C[C@@H]1CC[C@@H](NC(=O)c2ccc3c(c2)OCO3)[C@H](CO)O1)NC1Cc2ccccc2C1	·	·	2	·	·	·
NC(=S)NN=Cc1ccc(-c2ccc(S(=O)(=O)Nc3ncccn3)cc2)o1	15*	15*	38*	47*	29*	9	IN multimer up=7;TRFRET interf=-35;IN-LEDGF confirm=34*
SMILES	MBD2 inh	LEDGF integ inh	CASP6 VEID inh	UHRF1 binding	UHRF1 DNA bind	MBD2 confirm	others
O=C(C[C@H]1C=C[C@H](NC(=O)c2ccncc2)[C@H](CO)O1)NCC1CCCCC1	·	·	-1	·	·	·
Cc1ccc(CNC(=O)c2ccc(CS(=O)(=O)c3ccccc3C)o2)cc1	33*	2	3	-3	4	6
CC(C)N(C(=O)[C@H]1C[C@H](CC(=O)NCCc2ccccn2)C(=O)N2CCc3c([nH]c4cc(-c5ccco5)ccc34)[C@]12C)C(C)C	0	9	-5	-1	·	·
CCCCN(C(=O)c1cccc(-n2cccc2)c1)c1c(N)n(Cc2ccccc2)c(=O)[nH]c1=O	18*	1	57*	33*	43*	35*	CASP1 counter=-1
Cc1ccc(S(=O)(=O)Nc2cccc3c2O[C@H](CN(C)C(=O)Nc2ccccc2)[C@@H](C)CN([C@@H](C)CO)C3=O)cc1	·	·	-4	·	·	·
Cc1cccc(C)c1NC(=O)CN1C(=O)S/C(=C\c2cccn2-c2cccc(C(=O)O)c2)C1=O	4	0	·	-1	·	·
CO[C@@H](CN(C)C(=O)c1ccccc1F)[C@H](C)CN([C@@H](C)CO)S(=O)(=O)c1ccc(C)cc1	·	·	-2	·	·	·
COc1ccc(C(CCN2CCN(c3ccccc3)CC2)c2c(O)cc(OC)cc2OC)cc1 (configuration not stated)	3	1	·	-5	·	·
N#Cc1c(SCC(=O)Nc2nccs2)sc2c(O)cc(=O)[nH]c12	35*	18*	82*	77*	27*	15*	IN multimer up=44*;TRFRET interf=-156;IN-LEDGF confirm=34*
O=C1CC(c2ccc(O)c(O)c2)Oc2c1ccc(O)c2O (configuration not stated)	35*	93*	75*	64*	27*	9	IN multimer up=57*;TRFRET interf=-289;IN-LEDGF confirm=91*
CCCC(C(=O)NC1CCCC1)N(CC1CCCO1)C(=O)CNS(=O)(=O)c1ccc(F)cc1 (configuration not stated)	1	2	2	0	·	·
O=c1oc(-c2ccccc2)nc2sc3c(c12)CCC3	18*	11	72*	46*	26*	15*	CASP1 counter=-4
CN1C2=N[C@@H](c3cccc(C(F)(F)F)c3)CC(=O)N2/C(=C\c2ccccc2)[C@H]1c1ccccc1	31*	16*	·	51*	29*	23*	IN multimer up=20*;TRFRET interf=-99;IN-LEDGF confirm=8
CCCSC1=N/C(=C\c2ccc([N+](=O)[O-])o2)C(=O)S1	19*	35*	75*	52*	21*	4	CASP1 counter=-9
CC1(C)S[C@@H]2[C@H](NC(=O)[C@H](N)c3ccccc3)C(=O)N2[C@H]1C(=O)O	47*!	52*!	·	81*!	77*	31*
C=CCOc1ccc(/C=C2\SC(=S)N(NS(=O)(=O)c3ccc(C)cc3)C2=O)cc1	14*	0	·	23*	3	2
Nc1c(O)cccc1C(=O)O	8	38*	56*	20	·	·	CASP1 counter=4;IN multimer up=8;TRFRET interf=-38;IN-LEDGF confirm=21*

Source: PubChem
